# VCAM1 TNFa inh: reduces TNF alpha induced VCAM1 expression in HUVEC | AID 802 | inhibition, % at 2 µM | HUVEC TNFa-induced VCAM-1 immunofluorescence, high-content imaging | hit rate 0.48% among 95,000;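 active = inhibition above the batch mean plus 3 SD, with images confirmed as a hit by eye, cut at about 37% in these data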;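 note: 0% = TNF-stimulated DMSO wells and 100% = unstimulated control wells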
# TNFa cytotox: toxic to HUVEC cells under TNF alpha stimulation; hit rate 0.17% among 93,000; AID 848; cell count reduction, % at 2 µM; HUVEC TNFalpha-stimulated, Hoechst cell count, imaging;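 active = cell count reduction exceeding the screen mean by over 5 SD, scaled to untreated wells per plate, cut at about 78% in these data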;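 note: cells counted after 24 h of TNF alpha exposure following the 1 h pretreatment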
# F-actin modifier: alters cytoskeleton assembly in HUVEC cells; HUVEC TNFa F-actin phalloidin imaging, high content; inhibition, % at 2 µM; hit rate 0.18% among 91,000; AID 836;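 active = inhibition above the batch mean plus 3 SD and confirmed as a hit by visual image inspection, cut at about 30% in these data, passing the limit was not always enough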
# E-sel TNF inh: TNF alpha driven E-selectin expression inhibition; HUVEC TNFa-induced E-selectin immunofluorescence, high content; inhibition, % at 2 µM; hit rate 0.71% among 120,000;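 active = inhibition above the batch mean plus 3 SD, and confirmed as a hit on visual image review, cut at about 43% in these data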;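 note: 0% = TNF-stimulated DMSO wells and 100% = unstimulated control wells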
# An asterisk follows results filed as active; ? = inconclusive; · = no result shown. In the library only some 1% were active in any assay of this set; here they are far more common.
SMILES,VCAM1 TNFa inh,TNFa cytotox,F-actin modifier,E-sel TNF inh
CCOc1cc(NC(=O)c2ccco2)c(OCC)cc1NC(=O)CCC(=O)NCc1cccnc1,?,100*,?,11
COC(=O)c1nnn(-c2ccccc2)c1N,-18,·,2,6
CCN(Cc1ccccc1)C(=O)COC(=O)CNC(=O)c1ccc(C)s1,·,·,·,-7
CCOc1ccc2[nH]c(=O)c(CN(CCO)C(=O)c3ccccc3F)cc2c1,-15,-44,-4,-11
CCCCOc1ccc(C(=O)C(CN2CCOCC2)c2ccccc2)cc1 (stereo not drawn),41,-20,14,22
Cc1ccc(C)c(NC(=S)NC(NC(=O)Cc2cccc3ccccc23)C(Cl)(Cl)Cl)c1 (stereo not drawn),67*,·,-15,-20
CN(C(=O)CSc1nc(N)c2c3c(sc2n1)CSC(C)(C)C3)c1ccccc1,·,·,·,-10
O=C(O)CNC(=O)c1ccccc1Br,·,·,·,-14
CCC(C)C1C(C#N)=C(N)Oc2n[nH]c(-c3ccccc3)c21 (stereo not drawn),56*,29,-11,6
CN(C(=O)CO/N=C/c1ccc(OC(F)F)cc1)C1CCS(=O)(=O)C1 (stereo not drawn),·,·,·,-25
COCCN1CCN(Cc2cn[nH]c2-c2cc3ccccc3o2)CC1,·,·,·,-16
O=c1c2ccccc2nc(/C=C/c2ccc([N+](=O)[O-])o2)n1CCCO,58*,10,1,-64
COc1ccc(/C=N/OC(=O)Nc2ccccc2OC)cc1,·,·,·,-10
C=CS(=O)(=O)c1ccc(Oc2ccc(S(=O)(=O)C=C)cc2)cc1,·,·,·,100*
CCCC(C(=O)NC1CCCC1)N(CC1CCCO1)C(=O)c1snc(C(N)=O)c1N (stereo not drawn),14,-13,-2,·
COc1ccc(NC(=S)Nc2ccccc2)cn1,·,·,·,-11
CCCCCOc1ccc(Br)cc1/C(C)=N/NC1=NCCN1,48,51,49*,4
CC(NC(=O)COc1cccc(Br)c1)C(=O)O (stereo not drawn),-13,-2,43,77*
CN(C)c1nc(N)nc(CSc2nnnn2-c2ccccc2)n1,1,-48,·,12
C=CCNC(=O)C1CC(=O)N(c2ccc(OCC(=O)Nc3cccc(OC)c3)cc2)C1 (stereo not drawn),37,43,52*,10
O=C(Cn1ncc(Cl)c(Cl)c1=O)c1ccc(Cl)cc1,16,16,-1,28
O=C1N=C(N2CCOCC2)S/C1=C/c1cccs1,12,-3,2,39
CCOc1ccc(C)cc1-n1nc2ccccc2n1,11,-38,7,51*
CCCS(=O)(=O)c1nnnn1-c1cccc(OC)c1,·,·,·,98*
CCSc1ccc(C(=O)Nc2ccc(Br)cn2)cc1[N+](=O)[O-],·,·,·,-4
SMILES,VCAM1 TNFa inh,TNFa cytotox,F-actin modifier,E-sel TNF inh
COCCOC(=O)c1[nH]c2c(c1C)C(=O)CC(c1ccc(F)cc1)C2 (stereo not drawn),20,-23,4,·
FC(F)(F)c1ccccc1NC1=NCCC1,·,·,·,-29
CCOC1=NC(C(=O)O)c2ccccc2/C(=C(/C)Cl)N1 (stereo not drawn),92*,54,-12,·
O=C(NCc1cccnc1)C1CCN(S(=O)(=O)c2cccs2)CC1,3,0,24,69*
CS(=O)(=O)N1CCc2cc(-c3csc(NC(=O)Cc4cccs4)n3)ccc21,-3,-34,48,93*
O=C1NCC(COc2cccc3ccccc23)O1 (stereo not drawn),·,·,·,21
Cc1ccc(S(=O)(=O)N2CCN(C(=O)C3COc4ccccc4O3)CC2)cc1C (stereo not drawn),6,-10,9,79*
COc1ccccc1NCC(=O)NNC(C)C(=O)Nc1cccc(Cl)c1 (stereo not drawn),·,·,·,28
CCC(CC)C(=O)c1c[nH]c(C(=O)NCCCN2CCOCC2)c1,-25,-10,14,86*
CCCn1c(=O)c2ccccc2n2c(SCC(=O)NCc3cccs3)nnc12,23,-22,79*,-7
O=C(N/N=C/c1ccncc1)c1ccccc1,62*,56,-18,-3
CCOC(=O)C1=NOC2COC3(CCN(c4ncccn4)CC3)OCC12 (stereo not drawn),·,·,·,-41
COc1ccc(OC)c(NS(=O)(=O)c2ccc(N3CCCC3=O)cc2)c1,41*,64,-9,·
O=C(c1ccccc1)N1CCc2ccccc21,-7,0,13,14
Cc1cc(NC(=O)CSc2nnnn2C)n(-c2ccccc2)n1,-6,-52,35*,14
Cc1ccc(C2/C(=C(\O)c3cnn(-c4ccccc4)c3C)C(=O)C(=O)N2CCN(C)C)o1 (stereo not drawn),39,91*,-10,-37
CCOC(=O)c1ccc(NC(=S)NCCc2ccccc2)cc1,-33,·,-7,11
